Results from PubChem BioAssay (NCI).
Compounds without any hit were thinned out: in the full panel of roughly 83,000, 20% have a hit.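 Cell lines were cultured in 96-well plates, exposed to a single compound concentration, and assessed for percent growth 48 hours later.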 Active and inactive are the calls of the source. The calls were made as follows: active = growth percent below 10; inactive = the rest.

What was measured:
Experiment in all cases: NCI-60 one-dose screen, 48 h (100 = growth as untreated, 0 = no growth, -100 = all killed)
Details in all cases: 10 µM unless noted
SK-MEL-2 melanoma = test system: SK-MEL-2 melanoma
EKVX NSCLC = test system: EKVX NSCLC
SN12C renal = test system: SN12C renal
UO-31 renal = test system: UO-31 renal
TK-10 renal = test system: TK-10 renal
A498 renal = test system: A498 renal
CCRF-CEM leukemia = test system: CCRF-CEM leukemia
MOLT-4 leukemia = test system: MOLT-4 leukemia
ACHN renal = test system: ACHN renal
CAKI-1 renal = test system: CAKI-1 renal

Measured: growth

CC(c1ccccc1)N1C(=O)CSC1=S (stereo unspecified)
inactive: EKVX NSCLC 52.1% | SN12C renal 62.4% | UO-31 renal 49.2% | TK-10 renal 42.3% | A498 renal 78.1% | CCRF-CEM leukemia 63.8% | MOLT-4 leukemia 28.3%
active: SK-MEL-2 melanoma 1.02%

Cc1ccc(Cc2ccc(C)cc2)cc1
inactive: SK-MEL-2 melanoma 99.6% | EKVX NSCLC 94.9% | SN12C renal 110% | TK-10 renal 107% | ACHN renal 99.9% | CAKI-1 renal 99.8% | A498 renal 93.2% | MOLT-4 leukemia 97.2%

COC1OC(COC(C)=O)C(OC(C)=O)C(OC(C)=O)C1OC(C)=O (stereo unspecified)
inactive: SK-MEL-2 melanoma 101% | EKVX NSCLC 93% | SN12C renal 101% | UO-31 renal 99.3% | TK-10 renal 104% | A498 renal 88.8% | CCRF-CEM leukemia 95.9% | MOLT-4 leukemia 96.3%

CCOC(=O)c1ccc(NC(C)=O)o1
inactive: SK-MEL-2 melanoma 99.6% | EKVX NSCLC 111% | SN12C renal 95.1% | UO-31 renal 87.4% | TK-10 renal 100% | CAKI-1 renal 103% | A498 renal 63% | CCRF-CEM leukemia 98.8% | MOLT-4 leukemia 79.1%

CCN(CC)c1ccc2nc3ccc(N=Nc4ccc(N(C)C)cc4)cc3[n+](-c3ccccc3)c2c1
active: SK-MEL-2 melanoma -37.1% | EKVX NSCLC -75.2% | SN12C renal -49.5% | TK-10 renal 5.74% | ACHN renal -79.4% | CAKI-1 renal -27.8% | A498 renal -25.1% | CCRF-CEM leukemia -21% | MOLT-4 leukemia -20.1%

CS(=O)CC(=N\O)/C(CS(C)=O)=N\O (stereo unspecified)
inactive: SK-MEL-2 melanoma 102% | EKVX NSCLC 99.1% | SN12C renal 97.6% | TK-10 renal 106% | ACHN renal 107% | CAKI-1 renal 91.2% | A498 renal 111% | CCRF-CEM leukemia 101% | MOLT-4 leukemia 105%

CC(=O)C[n+]1ccc(C)cc1Sc1ccccc1C
active: CCRF-CEM leukemia 1.97%
inactive: SK-MEL-2 melanoma 127% | EKVX NSCLC 103% | SN12C renal 64.8% | TK-10 renal 106% | ACHN renal 97.1% | CAKI-1 renal 102% | A498 renal 127% | MOLT-4 leukemia 54.7%

NC(=O)N1CCOCC1
inactive: SK-MEL-2 melanoma 105% | EKVX NSCLC 108% | SN12C renal 109% | UO-31 renal 79.8% | TK-10 renal 92.4% | A498 renal 92.7% | CCRF-CEM leukemia 88.9% | MOLT-4 leukemia 93.7%

Cc1cc(CC(=O)NCCO)n(CCO)c(=O)c1
inactive: SK-MEL-2 melanoma 109% | EKVX NSCLC 93.7% | SN12C renal 103% | TK-10 renal 94.1% | ACHN renal 106% | A498 renal 89.4%

Cc1cc(C(=O)NN)c(C#N)c(=O)[nH]1
inactive: SK-MEL-2 melanoma 100% | EKVX NSCLC 109% | SN12C renal 88.4% | TK-10 renal 115% | ACHN renal 105% | CAKI-1 renal 96.8% | A498 renal 95.7% | CCRF-CEM leukemia 95.9% | MOLT-4 leukemia 111%

COC1(OC)C2(Cl)C(Cl)=C(Cl)C1(Cl)C1COCC12 (stereo unspecified)
inactive: SK-MEL-2 melanoma 89.7% | EKVX NSCLC 104% | SN12C renal 99.2% | UO-31 renal 91.6% | TK-10 renal 94.7% | CAKI-1 renal 93.9% | A498 renal 87.6% | CCRF-CEM leukemia 103% | MOLT-4 leukemia 102%

S=c1nc2[nH]c3ccccc3c2n[nH]1
active: SK-MEL-2 melanoma 5.51%
inactive: EKVX NSCLC 66.4% | SN12C renal 92.2% | UO-31 renal 88.6% | TK-10 renal 122% | CAKI-1 renal 88.9% | A498 renal 95.7% | MOLT-4 leukemia 104%

N#C/C(=C\c1ccc2c(c1)OCO2)c1ccccc1
inactive: SK-MEL-2 melanoma 76.5% | EKVX NSCLC 80.9% | SN12C renal 89.3% | UO-31 renal 76.7% | CAKI-1 renal 58.9% | A498 renal 62.7% | CCRF-CEM leukemia 75.3% | MOLT-4 leukemia 57.8%

OC(CCN1CCCCC1)(c1ccccc1)c1ccccc1
inactive: SK-MEL-2 melanoma 110% | EKVX NSCLC 98.9% | SN12C renal 108% | UO-31 renal 75.4% | TK-10 renal 113% | CAKI-1 renal 92.6% | A498 renal 100% | CCRF-CEM leukemia 103% | MOLT-4 leukemia 102%

CC1(C)C2CCC1(C)C1(C2)OCCS1 (stereo unspecified)
inactive: SK-MEL-2 melanoma 104% | EKVX NSCLC 87.4% | SN12C renal 87.6% | UO-31 renal 90.1% | TK-10 renal 97.9% | CAKI-1 renal 87.2% | A498 renal 113% | MOLT-4 leukemia 99.6%

Cc1ccc2nc(N)nnc2c1
inactive: SK-MEL-2 melanoma 107% | EKVX NSCLC 113% | SN12C renal 98.4% | UO-31 renal 87.5% | TK-10 renal 108% | CAKI-1 renal 83.7% | A498 renal 95.2% | CCRF-CEM leukemia 102% | MOLT-4 leukemia 100%

CCOC(=O)C1(N)CCCCC1
inactive: SK-MEL-2 melanoma 106% | EKVX NSCLC 97.5% | SN12C renal 93.1% | TK-10 renal 96.3% | ACHN renal 104% | A498 renal 173% | CCRF-CEM leukemia 98.1% | MOLT-4 leukemia 107%

Cc1ccc(/C=N/NC(N)=S)s1
inactive: SK-MEL-2 melanoma 102% | EKVX NSCLC 96% | SN12C renal 99% | TK-10 renal 105% | ACHN renal 103% | CAKI-1 renal 92% | A498 renal 95.2% | CCRF-CEM leukemia 100% | MOLT-4 leukemia 99.4%

CN1CCCN(C(c2ccccc2)c2ccc(Br)cc2)CC1 (stereo unspecified)
inactive: SK-MEL-2 melanoma 113% | EKVX NSCLC 66.9% | SN12C renal 65.4% | UO-31 renal 60.5% | TK-10 renal 61.4% | CAKI-1 renal 49.2% | A498 renal 74.2% | CCRF-CEM leukemia 96.6% | MOLT-4 leukemia 55.5%

Oc1ccc2ccccc2c1CN1CCOCC1
inactive: SK-MEL-2 melanoma 103% | EKVX NSCLC 113% | SN12C renal 107% | UO-31 renal 74.6% | TK-10 renal 123% | CAKI-1 renal 94.6% | A498 renal 112% | CCRF-CEM leukemia 95.3% | MOLT-4 leukemia 99.6%

CCCCN(C(=O)CC)c1ccccc1
inactive: SK-MEL-2 melanoma 108% | EKVX NSCLC 97% | UO-31 renal 86.7% | TK-10 renal 97.2% | ACHN renal 103% | CAKI-1 renal 101% | A498 renal 83.3%

CC(=O)OCC1OC(n2cnc3c(=S)nc(N)[nH]c32)C(OC(C)=O)C1OC(C)=O (stereo unspecified)
active: MOLT-4 leukemia 2.42%
inactive: SK-MEL-2 melanoma 95.2% | EKVX NSCLC 83.9% | SN12C renal 97.4% | TK-10 renal 82.4% | ACHN renal 72.1% | A498 renal 105%

O=C(O)c1ccccc1Cc1ccc2c(c1)CCCC2
inactive: SK-MEL-2 melanoma 113% | EKVX NSCLC 119% | UO-31 renal 73.1% | TK-10 renal 103% | ACHN renal 104% | CAKI-1 renal 98.5% | A498 renal 107% | CCRF-CEM leukemia 106% | MOLT-4 leukemia 97.9%

NCCCN1CCCC1=O
inactive: SK-MEL-2 melanoma 117% | EKVX NSCLC 122% | UO-31 renal 95.7% | TK-10 renal 100% | CAKI-1 renal 109% | A498 renal 103% | CCRF-CEM leukemia 114% | MOLT-4 leukemia 97.1%

Cn1c(=O)c2[nH]c(CC(=O)O)nc2n(C)c1=O
inactive: SK-MEL-2 melanoma 105% | EKVX NSCLC 101% | UO-31 renal 93.5% | TK-10 renal 102% | CAKI-1 renal 102% | A498 renal 98.4% | MOLT-4 leukemia 103%

CCOC(=O)C(=O)CC(=O)c1ccccc1
inactive: SK-MEL-2 melanoma 96.9% | EKVX NSCLC 97.4% | UO-31 renal 85.3% | TK-10 renal 113% | ACHN renal 94.8% | CAKI-1 renal 95.4% | CCRF-CEM leukemia 114% | MOLT-4 leukemia 104%

CC(C)(C)NCCC(O)c1cc(C(F)(F)F)nc2c(C(F)(F)F)cccc12 (stereo unspecified)
inactive: SK-MEL-2 melanoma 102% | EKVX NSCLC 86.7% | SN12C renal 84.7% | TK-10 renal 82.9% | ACHN renal 67.2% | A498 renal 33.3% | CCRF-CEM leukemia 94.5% | MOLT-4 leukemia 89.6%

CN(C)c1ncnc2c1cnn2C
inactive: SK-MEL-2 melanoma 110% | SN12C renal 97.2% | UO-31 renal 90.6% | TK-10 renal 108% | ACHN renal 110% | CAKI-1 renal 100% | A498 renal 112% | CCRF-CEM leukemia 87.4% | MOLT-4 leukemia 117%

Cc1ccc2[nH]c3ccccc3c2c1
inactive: SK-MEL-2 melanoma 109% | EKVX NSCLC 108% | UO-31 renal 91.3% | TK-10 renal 106% | ACHN renal 110% | CAKI-1 renal 97.3% | A498 renal 82.5% | CCRF-CEM leukemia 92.8% | MOLT-4 leukemia 94.4%

C=C1CC2(OC1=O)C(=O)N(C)c1ccc(I)cc12 (stereo unspecified)
active: SK-MEL-2 melanoma -73.1% | EKVX NSCLC -46.4% | UO-31 renal -66% | TK-10 renal -80.9% | ACHN renal -84.5% | CAKI-1 renal -91.3% | A498 renal -13.6% | MOLT-4 leukemia -50.1%

CCC(/C=C\C(C)=O)CC
inactive: SK-MEL-2 melanoma 112% | SN12C renal 98.3% | UO-31 renal 92.3% | TK-10 renal 102% | ACHN renal 102% | CAKI-1 renal 100% | A498 renal 90.4% | CCRF-CEM leukemia 105% | MOLT-4 leukemia 112%

O=C(O)c1cc(I)ccc1O
inactive: SK-MEL-2 melanoma 107% | EKVX NSCLC 100% | UO-31 renal 90.7% | TK-10 renal 93.3% | ACHN renal 97.6% | CAKI-1 renal 103% | A498 renal 126% | CCRF-CEM leukemia 99.3% | MOLT-4 leukemia 108%

N#C/C(=C\c1ccc(C#N)cc1)C(=O)c1ccccc1
inactive: SK-MEL-2 melanoma 101% | EKVX NSCLC 109% | UO-31 renal 89.1% | TK-10 renal 132% | ACHN renal 101% | A498 renal 118% | CCRF-CEM leukemia 92.9%

C=CCOc1ccc(Cl)cc1Cl
inactive: SK-MEL-2 melanoma 119% | EKVX NSCLC 103% | UO-31 renal 93.5% | TK-10 renal 113% | ACHN renal 102% | CAKI-1 renal 98% | A498 renal 107% | MOLT-4 leukemia 52%

CC(C)(CC(=O)O)CC(=O)O
inactive: SK-MEL-2 melanoma 107% | EKVX NSCLC 97.4% | UO-31 renal 94% | TK-10 renal 96.5% | ACHN renal 104% | CAKI-1 renal 97.7% | A498 renal 93.7% | CCRF-CEM leukemia 105% | MOLT-4 leukemia 100%
